The results in this text go back to the supplement of paper PMC4709259.

Structures can show the parent of a compound that is named as a salt. ± gives the standard deviation.

The test system of assay [1] is Jurkat. The experiment in a line: mean cell size (FSC-A) relative to DMSO control (fraction of control); higher = larger cells. The settings on record: 48 h. In short, it runs like this:
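Jurkat cells seeded at 600 cells/µl were incubated 1 h, then exposed for 48h to the Enzo Screen-Well FDA Approved Drug Library v2.0 at 25µM in 0.9% (v/v) final DMSO. Drugs that cut counts below 20% of controls were diluted 10-fold and retested, down to 25nM. Cell count and mean cell size (forward scatter area) were read on an Accuri C6 flow cytometer, relative to solvent-only controls. Plates held 6-12 controls; values are means of 3 biological replicates.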

Assay [2] relates to Jurkat. Put plainly: cell count relative to DMSO control (fraction of control); higher = more cells (less growth inhibition). Conditions: 48 h.

Regarding `O=C(O)P(=O)(O)O` [Foscarnet·Na (Sodium Phosphonoformate Tribasic Hexahydrate)] (concentration: 25 µM), the mean cell size in the assay with Jurkat [1] was 0.936 ± 0.065. In the assay on Jurkat [2], this compound registered a cell count of 0.59 ± 0.027.
The corresponding values for `CC[C@@H](CO)NCCN[C@@H](CC)CO` [Ethambutol Dihydrochloride] (concentration: 25 µM) are 1.02 ± 0.064 and 0.721 ± 0.18.
`CC(=O)Nc1c(I)c(NC(C)=O)c(I)c(C(=O)O)c1I` [Diatrizoate Meglumine] (concentration: 25 µM) came in with a mean cell size in the assay with Jurkat [1] of 0.99 ± 0.021. For the same compound, the cell count with Jurkat [2] was 0.846 ± 0.085.
For `C[C@H](CCC(=O)O)[C@H]1CC[C@H]2[C@@H]3[C@@H](O)C[C@@H]4C[C@H](O)CC[C@]4(C)[C@H]3CC[C@]12C` [Ursodiol] (concentration: 25 µM) the same measures were 1.01 ± 0.031 and 0.718 ± 0.096.
The corresponding values for `O=C1c2c(O)ccc(O)c2C(=O)c2c(NCCNCCO)ccc(NCCNCCO)c21` [Mitoxantrone·HCl] (concentration: 25 nM) are 1.43 ± 0.11 and 0.2 ± 0.063.
For `COc1c(C)c2c(c(O)c1C/C=C(\C)CCC(=O)O)C(=O)OC2` [Mycophenolic Acid] (concentration: 2.5 µM) the same measures were 1.01 ± 0.014 and 0.225 ± 0.05.
As for `NC(=O)OCC(COC(N)=O)c1ccccc1` [Felbamate] (concentration: 25 µM), the mean cell size in the assay with Jurkat [1] was 1.02 ± 0.053. Moreover, in the assay with Jurkat [2], the cell count is 0.755 ± 0.16.
With `CCC(C)n1ncn(-c2ccc(N3CCN(c4ccc(OCC5COC(Cn6cncn6)(c6ccc(Cl)cc6Cl)O5)cc4)CC3)cc2)c1=O` (stereo unspecified) [Itraconazole] (concentration: 25 µM), the mean cell size in the assay with Jurkat [1] came to 1.11 ± 0.071. In the assay with Jurkat [2], this compound showed a cell count of 0.323 ± 0.026.
For `CCc1nn(CCCN2CCN(c3cccc(Cl)c3)CC2)c(=O)n1CCOc1ccccc1` [Nefazodone·HCl] (concentration: 25 µM) the same measures were 0.924 ± 0.015 and 0.601 ± 0.02.
For `CCCN(CCC)S(=O)(=O)c1ccc(C(=O)O)cc1` [Probenecid] (concentration: 25 µM) the same measures were 0.993 ± 0.012 and 0.595 ± 0.13.
For `OCCN1CCN(CCCN2c3ccccc3Sc3ccc(Cl)cc32)CC1` [Perphenazine] (concentration: 2.5 µM) the same measures were 1 ± 0.029 and 0.556 ± 0.11.
`Cc1ccc(-c2cc(C(F)(F)F)nn2-c2ccc(S(N)(=O)=O)cc2)cc1` [Celecoxib] (concentration: 25 µM) came in with a mean cell size in the assay with Jurkat [1] of 0.966 ± 0.029. In addition, the cell count in the assay on Jurkat [2] turned out to be 0.514 ± 0.11.
For `CN(CCOc1ccc(NS(C)(=O)=O)cc1)CCc1ccc(NS(C)(=O)=O)cc1` [Dofetilide] (concentration: 25 µM) the same measures were 0.962 ± 0.015 and 0.872 ± 0.084.
The corresponding values for `CO[C@H]1/C=C/O[C@@]2(C)Oc3c(C)c(O)c4c(O)c(c(/C=N/N5CCN(C)CC5)c(O)c4c3C2=O)NC(=O)/C(C)=C\C=C\[C@H](C)[C@H](O)[C@@H](C)[C@@H](O)[C@@H](C)[C@H](OC(C)=O)[C@@H]1C` [Rifampin (Rifampicin)] (concentration: 25 µM) are 0.964 ± 0.0034 and 0.765 ± 0.035.
For `CC(C)OC(=O)CCC/C=C\C[C@@H]1[C@@H](CC[C@@H](O)CCc2ccccc2)[C@H](O)C[C@@H]1O` [Latanoprost] (concentration: 25 µM) the same measures were 0.981 ± 0.046 and 0.534 ± 0.18.
For the compound `N=C(NCCCCCCNC(=N)NC(=N)Nc1ccc(Cl)cc1)NC(=N)Nc1ccc(Cl)cc1` [Chlorhexidine Dihydrochloride] (concentration: 2.5 µM), the mean cell size with Jurkat [1] amounted to 0.986 ± 0.017. In addition, the cell count with Jurkat [2] was 0.763 ± 0.045.
For `Nc1ncn([C@@H]2O[C@H](CO)[C@@H](O)[C@H]2O)c(=O)n1` [Azacitidine] (concentration: 25 µM) the same measures were 0.9766 ± 0.0047 and 0.668 ± 0.11.
`CC(C)C[C@H](NC(=O)[C@@H](Cc1c[nH]c2ccccc12)NC(=O)[C@H](Cc1ccc(O)cc1)NC(=O)[C@H](CO)NC(=O)[C@H](Cc1c[nH]c2ccccc12)NC(=O)[C@H](Cc1cnc[nH]1)NC(=O)[C@@H]1CCC(=O)N1)C(=O)N[C@@H](CCCN=C(N)N)C(=O)N1CCC[C@H]1C(=O)NCC(N)=O` [Triptorelin Acetate] (concentration: 25 µM): the mean cell size in the assay with Jurkat [1] was 0.997 ± 0.014. The same compound gave a cell count in the assay on Jurkat [2] of 0.458 ± 0.081.
The corresponding values for `Nc1nc2ccc(OC(F)(F)F)cc2s1` [Riluzole·HCl] (concentration: 2.5 µM) are 1.01 ± 0.028 and 0.573 ± 0.029.
`CCN1CCN(C(=O)N[C@@H](C(=O)N[C@@H]2C(=O)N3[C@@H]2SC(C)(C)[C@@H]3C(=O)O)c2ccccc2)C(=O)C1=O` [Piperacillin] (concentration: 25 µM) registered a mean cell size in the assay on Jurkat [1] of 1 ± 0.015. The cell count with Jurkat [2] worked out at 0.91 ± 0.068.
For `CC/C(=C(\c1ccccc1)c1ccc(OCCN(C)C)cc1)c1ccccc1` [Tamoxifen Citrate] (concentration: 25 µM) the same measures were 0.908 ± 0.015 and 0.314 ± 0.11.
In the case of `CN(C)CCC=C1c2ccccc2CCc2ccccc21` [Amitriptyline·HCl] (concentration: 25 µM), the mean cell size in the assay on Jurkat [1] is 0.915 ± 0.037. In the assay on Jurkat [2], this compound showed a cell count of 0.798 ± 0.033.
The corresponding values for `N=C(N)N/N=C/c1c(Cl)cccc1Cl` [Guanabenz Acetate] (concentration: 25 µM) are 0.988 ± 0.044 and 0.34 ± 0.13.
The corresponding values for `CCOC(=O)c1ncn2c1CN(C)C(=O)c1cc(F)ccc1-2` [Flumazenil] (concentration: 25 µM) are 0.95 ± 0.014 and 0.87 ± 0.025.
For `Fc1ccc([C@@H]2CCNC[C@H]2COc2ccc3c(c2)OCO3)cc1` [Paroxetine·HCl] (concentration: 2.5 µM) the same measures were 1.01 ± 0.059 and 0.24 ± 0.057.
Take `N=c1nc(N2CCCCC2)cc(N)n1O` [Minoxidil] (concentration: 25 µM): in the assay on Jurkat [1], the mean cell size worked out at 1 ± 0.024. In the assay on Jurkat [2], this compound registered a cell count of 0.703 ± 0.083.
The corresponding values for `CNCCCC12CCC(c3ccccc31)c1ccccc12` [Maprotiline·HCl] (concentration: 2.5 µM) are 0.991 ± 0.018 and 0.788 ± 0.053.
For `NC[C@@H]1O[C@H](O[C@H]2[C@@H](O)[C@H](O[C@@H]3[C@@H](O)[C@H](N)C[C@H](N)[C@H]3O[C@H]3O[C@H](CN)[C@@H](O)[C@H](O)[C@H]3N)O[C@@H]2CO)[C@H](N)[C@@H](O)[C@@H]1O` [Neomycin Sulfate] (concentration: 25 µM) the same measures were 0.935 ± 0.018 and 0.944 ± 0.038.
The corresponding values for `O=C(C1CCCCC1)N1CC(=O)N2CCc3ccccc3C2C1` (stereo unspecified) [Praziquantel] (concentration: 25 µM) are 0.996 ± 0.028 and 0.781 ± 0.048.
For `CCC(=O)OC(OP(=O)(CCCCc1ccccc1)CC(=O)N1C[C@H](C2CCCCC2)C[C@H]1C(=O)O)C(C)C` (stereo partly specified) [Fosinopril·Na] (concentration: 25 µM), the mean cell size with Jurkat [1] turned out to be 0.974 ± 0.054. For the same compound, the cell count with Jurkat [2] was 0.562 ± 0.12.
The corresponding values for `CC(=O)OC[C@H]1O[C@@H]([S-])[C@H](OC(C)=O)[C@@H](OC(C)=O)[C@@H]1OC(C)=O.CCP(CC)CC.[Au+]` [Auranofin] (concentration: 250 nM) are 0.9833 ± 0.0086 and 0.762 ± 0.058.
For `CC(C)(C)NC[C@H](O)c1ccc(O)c(CO)c1` [Levalbuterol·HCl] (concentration: 25 µM) the same measures were 0.929 ± 0.03 and 1.14 ± 0.14.
The corresponding values for `CC[C@@H]1/C=C(\C)C[C@H](C)C[C@H](OC)[C@H]2O[C@@](O)(C(=O)C(=O)N3CCCC[C@H]3C(=O)O[C@H](/C(C)=C/[C@@H]3CC[C@H](Cl)[C@H](OC)C3)[C@H](C)[C@@H](O)CC1=O)[C@H](C)C[C@@H]2OC` [Pimecrolimus] (concentration: 25 µM) are 0.822 ± 0.021 and 0.692 ± 0.099.
On to `CCc1cc(C(N)=S)ccn1` [Ethionamide] (concentration: 25 µM), for which the mean cell size in the assay with Jurkat [1] came to 1.05 ± 0.03. The same compound returned a cell count with Jurkat [2] of 1.05 ± 0.1.
For `CC(C)(C)NC(=O)[C@H]1CC[C@H]2[C@@H]3CC[C@H]4NC(=O)C=C[C@]4(C)[C@H]3CC[C@]12C` [Finasteride] (concentration: 25 µM) the same measures were 0.978 ± 0.046 and 0.684 ± 0.12.
For `CCCCCCCCCCC[C@@H](C[C@@H]1OC(=O)[C@H]1CCCCCC)OC(=O)[C@H](CC(C)C)NC=O` [Orlistat (Tetrahydrolipstatin)] (concentration: 25 µM) the same measures were 0.808 ± 0.043 and 0.355 ± 0.074.
For `O=C(O)COCCN1CCN(C(c2ccccc2)c2ccc(Cl)cc2)CC1` (stereo unspecified) [Cetirizine 2HCl] (concentration: 25 µM) the same measures were 0.962 ± 0.032 and 1.01 ± 0.12.
For the compound `COc1cc(C(=O)NS(=O)(=O)c2ccccc2C)ccc1Cc1cn(C)c2ccc(NC(=O)OC3CCCC3)cc12` [Zafirlukast] (concentration: 25 µM), the mean cell size in the assay on Jurkat [1] was 0.959 ± 0.06. Further, in the assay on Jurkat [2], the cell count came out at 0.381 ± 0.062.
